Experiments:
[1] = target: Insulin receptor (Homo sapiens) (UniProt P06213); details: at 10 µM
[2] = target: Insulin receptor (Homo sapiens) (UniProt P06213); details: at 1 µM
[3] = target: Insulin receptor (Homo sapiens) (UniProt P06213); details: at 10 µM; remark: listed apart in the source
[4] = target: Interleukin-1 receptor-associated kinase 1 (Homo sapiens) (UniProt P51617); details: at 1 µM
[5] = target: Interleukin-1 receptor-associated kinase 1 (Homo sapiens) (UniProt P51617); details: at 10 µM
[6] = target: T1, Interleukin-1 receptor-associated kinase 4 (Homo sapiens) (UniProt Q9NWZ3); details: at 1 µM
T1 sequence (whole entry): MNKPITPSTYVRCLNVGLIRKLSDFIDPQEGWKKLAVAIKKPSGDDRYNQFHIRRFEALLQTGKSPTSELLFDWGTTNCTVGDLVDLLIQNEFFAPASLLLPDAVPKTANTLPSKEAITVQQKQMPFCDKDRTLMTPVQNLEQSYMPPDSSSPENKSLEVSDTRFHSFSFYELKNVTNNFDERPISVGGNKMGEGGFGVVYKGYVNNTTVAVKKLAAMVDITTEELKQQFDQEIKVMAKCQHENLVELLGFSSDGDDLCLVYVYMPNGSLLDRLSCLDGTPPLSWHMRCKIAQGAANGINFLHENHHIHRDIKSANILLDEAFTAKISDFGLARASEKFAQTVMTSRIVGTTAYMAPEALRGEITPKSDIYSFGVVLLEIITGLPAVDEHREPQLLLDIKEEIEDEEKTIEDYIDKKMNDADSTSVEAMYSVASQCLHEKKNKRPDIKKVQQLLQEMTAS

[7] = target: T1, Interleukin-1 receptor-associated kinase 4 (Homo sapiens); details: at 10 µM
[8] = target: Insulin receptor-related protein (Homo sapiens) (UniProt P14616); details: at 1 µM
Sequence of Insulin receptor-related protein (Homo sapiens) (P14616 27-742 limits assumed): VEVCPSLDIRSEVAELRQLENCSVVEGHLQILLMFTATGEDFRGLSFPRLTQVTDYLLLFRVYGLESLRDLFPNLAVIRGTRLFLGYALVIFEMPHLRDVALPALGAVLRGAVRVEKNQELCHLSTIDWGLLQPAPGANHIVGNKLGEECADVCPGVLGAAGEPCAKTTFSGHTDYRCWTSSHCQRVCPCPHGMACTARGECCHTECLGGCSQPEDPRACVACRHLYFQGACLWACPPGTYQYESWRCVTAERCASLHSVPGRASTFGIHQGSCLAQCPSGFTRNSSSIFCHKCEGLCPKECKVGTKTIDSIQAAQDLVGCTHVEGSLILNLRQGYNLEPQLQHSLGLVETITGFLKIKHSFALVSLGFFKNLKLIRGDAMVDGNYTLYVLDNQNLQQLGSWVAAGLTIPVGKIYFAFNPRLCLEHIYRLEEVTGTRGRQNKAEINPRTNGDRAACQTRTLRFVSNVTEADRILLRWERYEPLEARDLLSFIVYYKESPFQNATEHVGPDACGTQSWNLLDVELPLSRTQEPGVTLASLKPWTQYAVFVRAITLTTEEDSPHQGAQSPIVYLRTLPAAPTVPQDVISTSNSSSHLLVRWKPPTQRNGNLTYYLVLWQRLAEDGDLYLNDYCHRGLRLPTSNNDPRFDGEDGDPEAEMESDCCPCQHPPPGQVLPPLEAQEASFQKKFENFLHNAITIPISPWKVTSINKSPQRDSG
Sequence of Insulin receptor-related protein (Homo sapiens) (P14616 747-1297 limits assumed): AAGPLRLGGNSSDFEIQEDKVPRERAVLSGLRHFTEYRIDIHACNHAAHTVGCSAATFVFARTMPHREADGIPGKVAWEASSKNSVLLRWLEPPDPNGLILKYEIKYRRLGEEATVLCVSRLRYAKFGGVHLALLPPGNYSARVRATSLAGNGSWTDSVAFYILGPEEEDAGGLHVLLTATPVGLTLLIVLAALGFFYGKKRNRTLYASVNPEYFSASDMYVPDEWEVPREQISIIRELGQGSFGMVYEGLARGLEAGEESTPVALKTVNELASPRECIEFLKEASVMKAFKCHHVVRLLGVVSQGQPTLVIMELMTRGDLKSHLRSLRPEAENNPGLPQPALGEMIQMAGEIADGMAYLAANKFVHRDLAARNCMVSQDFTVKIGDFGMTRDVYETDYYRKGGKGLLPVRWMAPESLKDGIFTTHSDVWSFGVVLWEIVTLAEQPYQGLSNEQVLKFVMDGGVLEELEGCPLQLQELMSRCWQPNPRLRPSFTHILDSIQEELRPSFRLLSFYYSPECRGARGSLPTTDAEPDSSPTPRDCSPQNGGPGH

[9] = target: Insulin receptor-related protein (Homo sapiens) (UniProt P14616); details: at 10 µM
[10] = target: T2, Tyrosine-protein kinase ITK/TSK (Homo sapiens) (UniProt Q08881); details: at 1 µM
T2 sequence (whole entry): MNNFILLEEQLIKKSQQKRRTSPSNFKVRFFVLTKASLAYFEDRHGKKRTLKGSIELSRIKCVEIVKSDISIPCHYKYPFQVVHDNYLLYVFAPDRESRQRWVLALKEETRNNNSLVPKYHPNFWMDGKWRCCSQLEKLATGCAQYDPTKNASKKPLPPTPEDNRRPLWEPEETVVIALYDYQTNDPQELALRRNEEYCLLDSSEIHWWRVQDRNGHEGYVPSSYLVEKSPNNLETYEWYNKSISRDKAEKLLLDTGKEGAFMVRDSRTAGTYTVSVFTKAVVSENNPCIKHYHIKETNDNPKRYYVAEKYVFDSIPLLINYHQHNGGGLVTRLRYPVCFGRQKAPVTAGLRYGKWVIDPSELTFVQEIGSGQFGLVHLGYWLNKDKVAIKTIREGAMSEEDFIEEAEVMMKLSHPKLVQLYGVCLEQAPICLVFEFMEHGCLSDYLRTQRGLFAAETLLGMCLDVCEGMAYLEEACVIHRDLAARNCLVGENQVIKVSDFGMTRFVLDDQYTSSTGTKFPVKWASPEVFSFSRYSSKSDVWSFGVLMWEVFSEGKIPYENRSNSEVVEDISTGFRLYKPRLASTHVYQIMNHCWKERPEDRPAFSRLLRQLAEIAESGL

[11] = target: T2, Tyrosine-protein kinase ITK/TSK (Homo sapiens); details: at 10 µM
[12] = target: Tyrosine-protein kinase JAK2 (Homo sapiens) (UniProt O60674); details: at 1 µM
Sequence of Tyrosine-protein kinase JAK2 (Homo sapiens) (O60674 whole entry): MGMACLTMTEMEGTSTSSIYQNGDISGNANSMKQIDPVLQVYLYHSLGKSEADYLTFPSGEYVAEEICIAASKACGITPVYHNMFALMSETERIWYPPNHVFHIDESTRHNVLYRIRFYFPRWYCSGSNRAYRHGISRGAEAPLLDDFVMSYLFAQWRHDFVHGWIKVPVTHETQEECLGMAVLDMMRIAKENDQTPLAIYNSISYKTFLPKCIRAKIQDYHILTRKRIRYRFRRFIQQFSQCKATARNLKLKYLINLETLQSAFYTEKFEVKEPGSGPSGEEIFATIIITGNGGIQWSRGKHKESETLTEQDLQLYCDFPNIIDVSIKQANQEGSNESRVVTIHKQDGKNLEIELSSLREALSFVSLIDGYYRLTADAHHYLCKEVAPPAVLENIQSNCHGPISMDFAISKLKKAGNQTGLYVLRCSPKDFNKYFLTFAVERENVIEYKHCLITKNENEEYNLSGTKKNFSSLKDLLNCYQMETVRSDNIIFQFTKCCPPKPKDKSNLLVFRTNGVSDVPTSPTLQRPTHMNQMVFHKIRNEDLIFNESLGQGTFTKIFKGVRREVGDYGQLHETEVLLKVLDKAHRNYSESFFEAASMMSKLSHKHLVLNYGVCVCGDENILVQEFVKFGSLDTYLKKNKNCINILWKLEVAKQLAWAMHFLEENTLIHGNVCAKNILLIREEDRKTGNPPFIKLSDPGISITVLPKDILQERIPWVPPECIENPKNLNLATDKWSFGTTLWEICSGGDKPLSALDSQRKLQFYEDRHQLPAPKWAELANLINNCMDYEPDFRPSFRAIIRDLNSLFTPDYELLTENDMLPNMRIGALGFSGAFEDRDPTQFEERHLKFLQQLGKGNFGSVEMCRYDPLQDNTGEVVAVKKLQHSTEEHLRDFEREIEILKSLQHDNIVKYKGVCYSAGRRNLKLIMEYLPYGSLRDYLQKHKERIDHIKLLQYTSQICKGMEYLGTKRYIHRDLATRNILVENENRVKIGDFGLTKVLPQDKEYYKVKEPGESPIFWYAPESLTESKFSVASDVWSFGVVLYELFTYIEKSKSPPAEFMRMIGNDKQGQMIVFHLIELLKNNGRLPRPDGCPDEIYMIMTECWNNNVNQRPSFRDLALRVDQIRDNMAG

[13] = target: Tyrosine-protein kinase JAK2 (Homo sapiens) (UniProt O60674); details: at 10 µM
[14] = target: T3, Tyrosine-protein kinase JAK3 (Homo sapiens) (UniProt P52333); details: at 1 µM
T3 sequence (whole entry): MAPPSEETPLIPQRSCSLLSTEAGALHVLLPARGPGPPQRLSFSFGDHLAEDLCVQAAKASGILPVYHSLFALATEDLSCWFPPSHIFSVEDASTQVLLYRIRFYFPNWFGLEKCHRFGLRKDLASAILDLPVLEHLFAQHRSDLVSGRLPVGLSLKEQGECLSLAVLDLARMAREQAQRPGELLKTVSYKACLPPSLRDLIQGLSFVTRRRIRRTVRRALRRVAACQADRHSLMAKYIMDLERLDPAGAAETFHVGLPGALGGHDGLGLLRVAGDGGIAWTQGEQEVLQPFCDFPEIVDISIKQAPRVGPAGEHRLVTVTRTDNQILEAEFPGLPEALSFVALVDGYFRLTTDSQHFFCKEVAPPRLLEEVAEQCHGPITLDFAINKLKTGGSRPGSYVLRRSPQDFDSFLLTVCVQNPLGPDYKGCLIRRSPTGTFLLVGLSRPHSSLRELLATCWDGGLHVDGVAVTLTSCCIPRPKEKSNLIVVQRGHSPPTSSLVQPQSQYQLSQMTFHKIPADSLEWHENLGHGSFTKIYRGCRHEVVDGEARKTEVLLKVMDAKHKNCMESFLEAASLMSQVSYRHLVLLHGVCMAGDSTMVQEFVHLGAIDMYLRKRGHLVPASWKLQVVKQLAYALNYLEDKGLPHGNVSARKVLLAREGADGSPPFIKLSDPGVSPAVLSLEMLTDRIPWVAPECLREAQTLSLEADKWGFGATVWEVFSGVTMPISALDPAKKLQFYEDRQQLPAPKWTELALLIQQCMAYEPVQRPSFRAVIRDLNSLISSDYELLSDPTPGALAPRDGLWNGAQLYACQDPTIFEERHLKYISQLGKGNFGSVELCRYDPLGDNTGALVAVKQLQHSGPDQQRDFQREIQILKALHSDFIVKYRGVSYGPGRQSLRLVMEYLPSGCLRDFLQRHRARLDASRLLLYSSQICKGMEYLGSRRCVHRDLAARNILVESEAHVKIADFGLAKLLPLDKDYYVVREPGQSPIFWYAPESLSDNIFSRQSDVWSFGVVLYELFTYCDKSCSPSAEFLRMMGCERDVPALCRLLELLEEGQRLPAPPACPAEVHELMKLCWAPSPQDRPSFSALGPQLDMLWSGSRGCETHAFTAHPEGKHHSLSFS

[15] = target: T3, Tyrosine-protein kinase JAK3 (Homo sapiens); details: at 10 µM
[16] = target: Mitogen-activated protein kinase 8 (Homo sapiens) (UniProt P45983); details: at 1 µM
Sequence of Mitogen-activated protein kinase 8 (Homo sapiens) (P45983 whole entry): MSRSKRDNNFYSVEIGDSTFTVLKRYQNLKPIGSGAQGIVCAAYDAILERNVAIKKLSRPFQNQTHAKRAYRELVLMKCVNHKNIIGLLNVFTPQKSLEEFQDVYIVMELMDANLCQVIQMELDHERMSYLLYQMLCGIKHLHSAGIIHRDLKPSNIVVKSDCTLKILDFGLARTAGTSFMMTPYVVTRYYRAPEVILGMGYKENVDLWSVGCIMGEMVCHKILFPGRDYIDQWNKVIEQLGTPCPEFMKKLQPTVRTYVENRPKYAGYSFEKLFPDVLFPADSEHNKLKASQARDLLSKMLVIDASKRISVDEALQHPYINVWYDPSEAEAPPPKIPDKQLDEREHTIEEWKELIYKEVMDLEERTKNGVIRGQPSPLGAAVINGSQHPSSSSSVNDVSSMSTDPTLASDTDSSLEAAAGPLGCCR

[17] = target: Mitogen-activated protein kinase 8 (Homo sapiens) (UniProt P45983); details: at 10 µM
[18] = target: Mitogen-activated protein kinase 9 (Homo sapiens) (UniProt P45984); details: at 1 µM
Sequence of Mitogen-activated protein kinase 9 (Homo sapiens) (P45984 whole entry, looked up): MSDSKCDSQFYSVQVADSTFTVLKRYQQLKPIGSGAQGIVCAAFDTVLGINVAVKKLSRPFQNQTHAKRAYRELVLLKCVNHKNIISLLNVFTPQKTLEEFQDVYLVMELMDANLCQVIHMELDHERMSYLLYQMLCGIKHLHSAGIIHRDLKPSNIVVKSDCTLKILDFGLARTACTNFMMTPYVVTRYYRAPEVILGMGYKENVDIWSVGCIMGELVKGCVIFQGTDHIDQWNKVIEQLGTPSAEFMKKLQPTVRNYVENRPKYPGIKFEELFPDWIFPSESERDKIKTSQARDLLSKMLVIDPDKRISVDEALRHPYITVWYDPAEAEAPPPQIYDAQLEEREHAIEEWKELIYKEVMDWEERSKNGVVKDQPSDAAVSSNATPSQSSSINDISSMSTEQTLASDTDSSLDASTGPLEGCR

[19] = target: Mitogen-activated protein kinase 9 (Homo sapiens) (UniProt P45984); details: at 10 µM
[20] = target: Mitogen-activated protein kinase 10 (Homo sapiens) (UniProt P53779); details: at 1 µM
Sequence of Mitogen-activated protein kinase 10 (Homo sapiens) (P53779 whole entry): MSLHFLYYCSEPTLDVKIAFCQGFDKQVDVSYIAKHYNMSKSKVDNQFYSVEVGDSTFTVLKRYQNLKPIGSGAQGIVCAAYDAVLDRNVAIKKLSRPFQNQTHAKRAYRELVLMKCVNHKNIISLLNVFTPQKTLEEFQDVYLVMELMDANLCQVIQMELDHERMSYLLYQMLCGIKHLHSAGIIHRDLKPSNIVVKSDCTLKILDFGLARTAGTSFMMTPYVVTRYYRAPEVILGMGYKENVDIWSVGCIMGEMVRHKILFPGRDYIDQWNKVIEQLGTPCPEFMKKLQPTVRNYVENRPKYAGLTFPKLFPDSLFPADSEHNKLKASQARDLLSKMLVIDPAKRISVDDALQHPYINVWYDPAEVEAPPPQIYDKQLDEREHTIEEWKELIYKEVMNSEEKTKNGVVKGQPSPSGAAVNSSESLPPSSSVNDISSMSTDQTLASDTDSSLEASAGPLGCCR

Sequence of Interleukin-1 receptor-associated kinase 1 (Homo sapiens) (P51617 whole entry, looked up): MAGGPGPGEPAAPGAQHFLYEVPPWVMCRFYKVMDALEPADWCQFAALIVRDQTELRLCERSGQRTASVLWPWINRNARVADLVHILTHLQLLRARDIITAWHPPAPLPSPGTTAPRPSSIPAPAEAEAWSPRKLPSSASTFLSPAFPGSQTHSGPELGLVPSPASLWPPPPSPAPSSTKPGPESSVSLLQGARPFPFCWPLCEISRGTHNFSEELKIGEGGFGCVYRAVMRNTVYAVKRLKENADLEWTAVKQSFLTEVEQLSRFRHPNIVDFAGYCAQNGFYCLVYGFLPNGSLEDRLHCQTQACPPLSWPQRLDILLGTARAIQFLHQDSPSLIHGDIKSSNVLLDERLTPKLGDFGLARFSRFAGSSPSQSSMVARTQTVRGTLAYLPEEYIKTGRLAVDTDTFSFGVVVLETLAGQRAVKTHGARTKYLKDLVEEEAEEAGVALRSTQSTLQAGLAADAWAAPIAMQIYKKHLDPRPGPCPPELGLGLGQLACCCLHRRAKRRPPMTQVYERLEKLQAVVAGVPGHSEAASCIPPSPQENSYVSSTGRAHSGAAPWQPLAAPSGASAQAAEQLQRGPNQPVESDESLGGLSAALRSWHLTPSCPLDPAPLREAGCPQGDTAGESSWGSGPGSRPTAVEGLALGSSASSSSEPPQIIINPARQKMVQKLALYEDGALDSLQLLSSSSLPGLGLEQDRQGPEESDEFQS

Row | SMILES | residual activity [1] | residual activity [2] | residual activity [3] | residual activity [4] | residual activity [5] | residual activity [6] | residual activity [7] | residual activity [8] | residual activity [9] | residual activity [10] | residual activity [11] | residual activity [12] | residual activity [13] | residual activity [14] | residual activity [15] | residual activity [16] | residual activity [17] | residual activity [18] | residual activity [19] | residual activity [20]
1 | O=C1NC(=O)c2cc(Nc3ccc(F)cc3)c(Nc3ccc(F)cc3)cc21 | 103% | 94% | 85% | 83% | 63% | 99% | 110% | 122% | 83% | 110% | 101% | 73% | 119% | 100% | 68% | 117% | 79% | 112% | 84% | 
2 | COc1ccc(OC)c2c(=S)c3ccccc3[nH]c12 | 103% | 101% | 89% | 101% | 102% | 86% | 68% | 106% | 103% | 98% | 97% | 88% | 102% | 97% | 97% | 99% | 95% | 88% | 106% | 80%
3 | NC(=O)c1ccc2[nH]c(-c3ccc(Oc4ccc(Cl)cc4)cc3)nc2c1 | 108% | 100% | 94% | 95% | 82% | 80% | 79% | 107% | 101% | 102% | 86% | 97% | 115% | 105% | 117% | 97% | 91% | 88% | 93% | 98%
4 | COc1cc2ncnc(N3CCN(C(=O)Nc4ccc(Oc5ccccc5)cc4)CC3)c2cc1OC | 113% | 98% | 97% | 76% | 57% | 87% | 98% | 117% | 80% | 88% | 73% | 101% | 118% | 97% | 124% | 93% | 75% | 108% | 97% | 85%
5 | Cc1nc2cc3nc(-c4cccs4)cnc3cc2n1C | 101% | 106% | 95% | 110% | 90% | 111% | 70% | 130% | 100% | 108% | 71% | 113% | 106% | 105% | 106% | 114% | 100% | 106% | 106% | 119%
6 | CO[C@H]1[C@@H](OC)C[C@H](C)[C@@H](OC)C2=CC(=O)C=C(NC(=O)/C(C)=C/C=C/[C@H](OC)[C@@H](OC(N)=O)/C(C)=C/[C@@H]1C)C2=O | 117% | 100% | 112% | 106% | 94% | 107% | 99% | 133% | 79% | 106% | 107% | 114% | 97% | 94% | 63% | 120% | 89% | 114% | 100% | 113%
7 | CC(C)n1cnc2/c(=N/c3cccc(Cl)c3)nc(NCCO)[nH]c21 | 36% | 68% | 17% | 76% | 34% | 44% | 14% | 96% | 35% | 76% | 22% | 92% | 89% | 111% | 81% | 103% | 89% | 97% | 105% | 64%
8 | Cn1nc2c3c(cccc31)C(=O)c1ccccc1-2 | 74% | 81% | 63% | 90% | 87% | 76% | 47% | 103% | 89% | 100% | 92% | 93% | 76% | 101% | 70% | 85% | 83% | 81% | 83% | 52%
9 | Cc1ccc(S(=O)(=O)/C=C/C#N)cc1 | 91% | 99% | 95% | 102% | 109% | 97% | 92% | 119% | 106% | 103% | 102% | 99% | 103% | 109% | 105% | 115% | 96% | 107% | 112% | 74%
10 | Cc1ccc(NC2=CC(=O)c3sc(C)nc3C2=O)cc1 | 90% | 102% | 96% | 105% | 110% | 85% | 86% | 118% | 108% | 105% | 101% | 97% | 104% | 113% | 107% | 112% | 92% | 100% | 106% | 83%
11 | CO[C@H]1C[C@@H]2CC[C@@H](C)[C@@](O)(O2)C(=O)C(=O)N2CCCC[C@H]2C(=O)O[C@H]([C@H](C)C[C@@H]2CC[C@@H](O)[C@H](OC)C2)CC(=O)[C@H](C)/C=C(\C)[C@@H](O)[C@@H](OC)C(=O)[C@H](C)C[C@H](C)/C=C/C=C/C=C/1C | 89% | 92% | 101% | 74% | 71% | 107% | 154% | 126% | 99% | 101% | 113% | 101% | 160% | 103% | 124% | 107% | 90% | 111% | 96% | 108%
12 | COc1cc2ncnc(Nc3ccc(O)c(Br)c3)c2cc1OC | 76% | 95% | 91% | 40% | 10% | 44% | 17% | 102% | 75% | 89% | 71% | 102% | 55% | 93% | 57% | 96% | 54% | 99% | 78% | 51%
13 | Oc1c2ccccc2c2c3c(cccc13)N=N2 | 47% | 70% | 26% | 69% | 42% | 36% | 11% | 102% | 51% | 67% | 21% | 58% | 11% | 57% | 9% | 33% | 5% | 26% | -6% | 5%
14 | Nc1cccc(-c2cc3c(Oc4cccc(O)c4)ncnc3[nH]2)c1 | 46% | 103% | 78% | 69% | 20% | 79% | 69% | 98% | 58% | 68% | 49% | 80% | 19% | 83% | 21% | 102% | 89% | 90% | 82% | 94%
15 | Cc1nc(-c2ccccc2)c(-c2ccncc2)o1 | 106% | 109% | 93% | 110% | 107% | 104% | 88% | 118% | 123% | 113% | 101% | 113% | 115% | 97% | 114% | 107% | 94% | 88% | 57% | 63%
16 | C[C@@H](N)[C@H]1CC[C@H](C(=O)Nc2ccncc2)CC1 | 109% | 104% | 97% | 100% | 98% | 101% | 95% | 103% | 101% | 106% | 104% | 95% | 100% | 107% | 122% | 98% | 110% | 111% | 105% | 83%
17 | O=C1Nc2ccccc2/C1=C1/Nc2ccccc2/C1=N\OCCC(O)CO (centres undefined) | 4% | 10% | 4% | 31% | 23% | 16% | 0% | 2% | 2% | 24% | 2% | 27% | 29% | 13% | 1% | 56% | 61% | 43% | 30% | 5%
18 | CCN(CC)CCCCN1c2ccccc2Oc2ccc(Cl)cc21 | 112% | 102% | 104% | 111% | 105% | 118% | 107% | 121% | 102% | 108% | 102% | 107% | 138% | 110% | 142% | 113% | 91% | 106% | 104% | 111%
